Assay results: ChEMBL document CHEMBL3988442, “University of Dundee, Small-Polar-MMV Screening Library” (2021)
For some of these results: Potency and affinity values are given separately.

Tests used:
Design in all cases: scale not given: direction of the effect not stated beside the values
[1] = target: Protein translocase subunit SecA (Escherichia coli (strain K12)) (UniProt P10408); test: Assay to Identify E. coli SecA ATPase Inhibitors; format: functional; details: 30 µM
[2] = target: T1, Ubiquitin-activating enzyme e1, putative (Leishmania donovani (strain BPK282A1)) (UniProt E9BSI1); test: Leishmania donovani Ubiquitin Activating Enzyme (LdE1); format: functional; details: 30 µM
T1 sequence (whole entry): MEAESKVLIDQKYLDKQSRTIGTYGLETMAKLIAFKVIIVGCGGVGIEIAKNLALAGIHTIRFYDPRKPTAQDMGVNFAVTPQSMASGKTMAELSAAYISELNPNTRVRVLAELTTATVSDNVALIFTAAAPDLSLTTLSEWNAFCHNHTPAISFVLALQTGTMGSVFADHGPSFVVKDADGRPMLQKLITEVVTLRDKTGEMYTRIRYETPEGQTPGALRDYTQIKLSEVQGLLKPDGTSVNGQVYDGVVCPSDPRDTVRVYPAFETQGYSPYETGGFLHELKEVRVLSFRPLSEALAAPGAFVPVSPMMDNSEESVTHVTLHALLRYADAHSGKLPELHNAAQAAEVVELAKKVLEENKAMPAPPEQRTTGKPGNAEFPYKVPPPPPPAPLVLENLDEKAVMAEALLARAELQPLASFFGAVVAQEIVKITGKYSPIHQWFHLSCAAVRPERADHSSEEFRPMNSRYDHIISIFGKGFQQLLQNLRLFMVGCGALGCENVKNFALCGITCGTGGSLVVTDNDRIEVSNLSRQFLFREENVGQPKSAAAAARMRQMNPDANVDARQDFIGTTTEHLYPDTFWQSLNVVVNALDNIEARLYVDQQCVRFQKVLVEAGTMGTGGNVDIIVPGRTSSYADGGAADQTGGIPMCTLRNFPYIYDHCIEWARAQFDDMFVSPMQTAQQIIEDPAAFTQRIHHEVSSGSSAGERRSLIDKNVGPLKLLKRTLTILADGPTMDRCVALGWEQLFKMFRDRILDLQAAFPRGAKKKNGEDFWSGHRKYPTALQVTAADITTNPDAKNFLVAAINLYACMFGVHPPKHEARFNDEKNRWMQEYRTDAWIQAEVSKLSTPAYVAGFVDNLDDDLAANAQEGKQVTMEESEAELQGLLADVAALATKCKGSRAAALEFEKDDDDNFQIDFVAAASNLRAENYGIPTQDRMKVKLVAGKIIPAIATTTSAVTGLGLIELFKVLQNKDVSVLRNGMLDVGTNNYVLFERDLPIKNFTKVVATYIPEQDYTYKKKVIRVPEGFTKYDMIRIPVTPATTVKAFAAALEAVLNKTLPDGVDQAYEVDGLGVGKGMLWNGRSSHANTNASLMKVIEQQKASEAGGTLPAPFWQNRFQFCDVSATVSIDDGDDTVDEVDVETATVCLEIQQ

[3] = target: AMP-activated protein kinase, AMPK (Homo sapiens) (UniProt P54646+O43741+P54619+Q9UGJ0+Q9Y478+Q13131+Q9UGI9); test: AMP-dependent Kinase enzyme assay. An in vitro enzyme assay that detects ADP turnover that is directly proportional to AMPK activity. This uses naive AMPK that is activated during the assay with MK-8722; format: functional; details: 30 µM
[4] = target: Sialic acid-binding Ig-like lectin 9 (Homo sapiens) (UniProt Q9Y336); test: Hs-Siglec9 ALPHAscreen SOP 20170721; details: 10 µM
Sialic acid-binding Ig-like lectin 9 (Homo sapiens), sequence (Q9Y336 whole entry): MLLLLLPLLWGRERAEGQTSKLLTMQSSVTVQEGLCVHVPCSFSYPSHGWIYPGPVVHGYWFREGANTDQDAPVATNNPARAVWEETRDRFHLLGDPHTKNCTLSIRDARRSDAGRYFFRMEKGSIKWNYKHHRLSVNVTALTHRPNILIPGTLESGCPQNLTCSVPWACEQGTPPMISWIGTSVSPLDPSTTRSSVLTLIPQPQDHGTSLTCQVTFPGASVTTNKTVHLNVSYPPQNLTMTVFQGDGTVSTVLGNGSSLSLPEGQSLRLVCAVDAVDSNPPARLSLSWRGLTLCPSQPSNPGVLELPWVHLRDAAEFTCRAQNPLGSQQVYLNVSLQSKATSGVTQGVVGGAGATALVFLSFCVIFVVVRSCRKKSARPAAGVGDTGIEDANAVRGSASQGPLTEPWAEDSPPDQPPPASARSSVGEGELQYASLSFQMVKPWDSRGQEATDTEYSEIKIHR

Trypanosoma cruzi = test: Trypanosoma cruzi phosphomannomutase and mannose-1-phosphate guanylyltransferase assay; format: functional; details: 10 µM
[5] = target: T2, Arginase-2, mitochondrial (Homo sapiens) (UniProt P78540); test: in vitro enzyme assay to detect the production of urea directly proportional to the activity of Arginase II; format: functional; details: 33.3 µM; further: in the data most compounds retested in dose-response had high values
T2 sequence (whole entry): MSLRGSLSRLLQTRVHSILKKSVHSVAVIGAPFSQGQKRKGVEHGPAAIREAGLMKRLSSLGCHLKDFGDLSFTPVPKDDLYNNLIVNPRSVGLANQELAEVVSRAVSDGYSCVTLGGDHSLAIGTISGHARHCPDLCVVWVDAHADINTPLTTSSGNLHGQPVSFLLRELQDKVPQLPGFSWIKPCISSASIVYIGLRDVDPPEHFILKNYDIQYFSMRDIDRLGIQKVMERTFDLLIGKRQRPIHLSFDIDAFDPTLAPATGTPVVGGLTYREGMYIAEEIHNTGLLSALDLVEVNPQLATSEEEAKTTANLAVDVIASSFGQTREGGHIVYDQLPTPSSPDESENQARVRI

[6] = target: T3, Proteasome subunit beta (Trypanosoma cruzi) (UniProt O96673); test: Trypanosoma cruzi proteasome chymotrypsin-like activity (TcProtChymo) assay.; further: in the data most compounds retested in dose-response had high values; format: functional; details: 9.37 µM
T3 sequence (whole entry): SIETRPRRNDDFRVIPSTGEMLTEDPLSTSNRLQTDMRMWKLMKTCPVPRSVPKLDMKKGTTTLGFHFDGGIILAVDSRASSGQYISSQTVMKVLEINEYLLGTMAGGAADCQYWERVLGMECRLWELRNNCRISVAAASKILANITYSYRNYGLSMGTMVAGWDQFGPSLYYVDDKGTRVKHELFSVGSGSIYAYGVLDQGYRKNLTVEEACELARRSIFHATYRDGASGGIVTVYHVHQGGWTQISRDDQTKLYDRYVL

Homo sapiens = species: Homo sapiens; test: To identify inhibition of the IFN signalling (Jak-Stat) pathway via expression of an eGFP reporter gene under the control of an IFN-stimulated response element (ISRE) containing MxA promoter.; format: functional; details: 30 µM
[7] = target: T4, Tyrosyl-tRNA synthetase, putative (Trypanosoma cruzi (strain CL Brener)) (UniProt Q4DSP6); test: Trypanosoma cruzi tyrosyl tRNA synthetase (TcYRS) _High Tyrosine SOP; format: functional; details: 30 µM; further: in the data most compounds retested in dose-response had high values
T4 sequence (whole entry): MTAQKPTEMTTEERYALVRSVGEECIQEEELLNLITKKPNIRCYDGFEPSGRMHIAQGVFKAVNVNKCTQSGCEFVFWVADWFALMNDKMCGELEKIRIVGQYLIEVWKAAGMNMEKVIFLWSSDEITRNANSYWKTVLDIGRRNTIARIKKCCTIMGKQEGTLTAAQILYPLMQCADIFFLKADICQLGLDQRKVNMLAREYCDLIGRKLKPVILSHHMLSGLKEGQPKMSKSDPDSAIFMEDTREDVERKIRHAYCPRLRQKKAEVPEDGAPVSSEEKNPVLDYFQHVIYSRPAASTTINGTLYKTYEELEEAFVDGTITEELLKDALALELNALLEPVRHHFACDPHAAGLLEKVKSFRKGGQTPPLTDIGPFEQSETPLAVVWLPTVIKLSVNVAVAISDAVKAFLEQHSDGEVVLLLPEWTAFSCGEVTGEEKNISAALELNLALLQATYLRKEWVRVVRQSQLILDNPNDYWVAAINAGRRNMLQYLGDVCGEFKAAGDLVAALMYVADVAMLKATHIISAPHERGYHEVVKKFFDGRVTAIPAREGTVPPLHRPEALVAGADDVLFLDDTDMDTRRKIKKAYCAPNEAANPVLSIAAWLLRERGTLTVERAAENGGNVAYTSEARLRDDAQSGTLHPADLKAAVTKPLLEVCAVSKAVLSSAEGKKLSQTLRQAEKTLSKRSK

[8] = target: T4, Tyrosyl-tRNA synthetase, putative (Trypanosoma cruzi (strain CL Brener)); test: Trypanosoma cruzi tyrosyl tRNA synthetase (TcYRS) SOP; format: functional; details: 30 µM
[9] = target: Chromo domain-containing protein 1 (Saccharomyces cerevisiae (strain ATCC 204508 / S288c) (Baker's yeast)) (UniProt P32657); test: ScCHD-1 Enzyme Inhibition Assay; format: functional; details: 30 µM; further: in the data most compounds retested in dose-response had high values
Chromo domain-containing protein 1 (Saccharomyces cerevisiae (strain ATCC 204508 / S288c) (Baker's yeast)), sequence (P32657 whole entry, the tested form may be a part): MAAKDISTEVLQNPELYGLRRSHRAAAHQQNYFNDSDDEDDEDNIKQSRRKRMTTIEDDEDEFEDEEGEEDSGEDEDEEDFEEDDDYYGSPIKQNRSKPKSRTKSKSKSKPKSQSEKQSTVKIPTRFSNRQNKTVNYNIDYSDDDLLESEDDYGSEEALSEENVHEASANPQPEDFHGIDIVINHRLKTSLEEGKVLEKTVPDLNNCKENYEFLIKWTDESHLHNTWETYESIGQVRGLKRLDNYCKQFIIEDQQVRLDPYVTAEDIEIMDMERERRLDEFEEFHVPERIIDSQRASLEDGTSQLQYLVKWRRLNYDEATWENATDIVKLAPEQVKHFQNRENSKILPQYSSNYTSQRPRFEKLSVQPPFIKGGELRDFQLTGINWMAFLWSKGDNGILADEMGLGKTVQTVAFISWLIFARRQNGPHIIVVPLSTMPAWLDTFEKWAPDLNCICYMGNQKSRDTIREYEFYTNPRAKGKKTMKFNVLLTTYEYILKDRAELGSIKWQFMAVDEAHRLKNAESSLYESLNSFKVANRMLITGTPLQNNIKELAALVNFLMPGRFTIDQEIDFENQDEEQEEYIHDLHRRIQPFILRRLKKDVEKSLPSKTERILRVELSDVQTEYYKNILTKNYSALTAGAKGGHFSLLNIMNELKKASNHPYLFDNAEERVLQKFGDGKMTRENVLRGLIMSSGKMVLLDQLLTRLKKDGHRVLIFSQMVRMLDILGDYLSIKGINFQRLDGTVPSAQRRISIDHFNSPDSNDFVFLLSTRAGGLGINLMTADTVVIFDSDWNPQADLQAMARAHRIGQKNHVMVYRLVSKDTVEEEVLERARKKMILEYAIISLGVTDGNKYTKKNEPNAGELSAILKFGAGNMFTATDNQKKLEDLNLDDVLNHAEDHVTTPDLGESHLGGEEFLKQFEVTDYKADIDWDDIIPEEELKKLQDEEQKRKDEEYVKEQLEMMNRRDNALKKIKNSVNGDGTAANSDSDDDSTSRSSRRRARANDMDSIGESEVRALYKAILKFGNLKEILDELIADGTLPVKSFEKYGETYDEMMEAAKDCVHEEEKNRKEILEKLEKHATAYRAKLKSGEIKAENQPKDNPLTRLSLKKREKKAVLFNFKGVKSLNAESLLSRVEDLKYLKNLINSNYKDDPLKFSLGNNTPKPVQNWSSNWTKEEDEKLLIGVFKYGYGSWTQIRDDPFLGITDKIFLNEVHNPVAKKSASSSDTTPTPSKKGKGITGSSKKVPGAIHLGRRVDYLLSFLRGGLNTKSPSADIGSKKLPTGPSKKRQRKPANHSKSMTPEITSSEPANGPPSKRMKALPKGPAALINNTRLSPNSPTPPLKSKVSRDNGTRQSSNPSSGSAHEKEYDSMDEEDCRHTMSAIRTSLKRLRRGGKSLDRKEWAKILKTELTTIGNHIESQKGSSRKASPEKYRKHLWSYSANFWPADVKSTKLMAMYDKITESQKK

Protein translocase subunit SecA (Escherichia coli (strain K12)), sequence (P10408 whole entry): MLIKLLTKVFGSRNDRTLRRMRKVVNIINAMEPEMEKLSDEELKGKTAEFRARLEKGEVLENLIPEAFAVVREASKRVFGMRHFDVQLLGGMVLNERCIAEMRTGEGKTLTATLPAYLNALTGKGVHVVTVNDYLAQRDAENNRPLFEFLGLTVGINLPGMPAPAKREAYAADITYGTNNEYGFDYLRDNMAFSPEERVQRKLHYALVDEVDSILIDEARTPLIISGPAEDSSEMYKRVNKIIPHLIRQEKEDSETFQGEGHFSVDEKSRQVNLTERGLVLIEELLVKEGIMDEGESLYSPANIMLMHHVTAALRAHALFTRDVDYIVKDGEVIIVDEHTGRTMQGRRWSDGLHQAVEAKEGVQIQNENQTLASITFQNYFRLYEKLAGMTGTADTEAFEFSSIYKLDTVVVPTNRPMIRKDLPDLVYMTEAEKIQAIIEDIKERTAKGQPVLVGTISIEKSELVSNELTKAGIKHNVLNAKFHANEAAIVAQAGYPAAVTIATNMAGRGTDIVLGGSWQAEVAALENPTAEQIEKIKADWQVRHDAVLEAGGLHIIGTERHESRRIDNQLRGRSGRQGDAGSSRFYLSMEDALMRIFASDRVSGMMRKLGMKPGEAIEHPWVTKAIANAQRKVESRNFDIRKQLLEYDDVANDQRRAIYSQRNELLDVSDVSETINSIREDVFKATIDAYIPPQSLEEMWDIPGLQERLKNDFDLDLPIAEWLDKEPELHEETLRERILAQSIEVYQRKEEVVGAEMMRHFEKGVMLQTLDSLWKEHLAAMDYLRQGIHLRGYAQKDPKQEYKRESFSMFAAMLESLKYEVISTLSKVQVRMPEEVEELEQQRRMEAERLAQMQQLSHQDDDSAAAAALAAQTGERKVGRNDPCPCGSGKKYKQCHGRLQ

Row | Compound | Percent Effect [1] [%] | Percent Effect [2] [%] | Percent Effect [3] [%] | Percent Effect [4] [%] | Percent Effect (Trypanosoma cruzi) [%] | Percent Effect [5] [%] | Percent Effect [6] [%] | Percent Effect (Homo sapiens) [%] | Percent Effect [7] [%] | Percent Effect [8] [%] | Percent Effect [9] [%]
1 | Cc1cnc(C(=O)N2CCCC(n3ccnc3C)C2)cn1 (configuration not stated) | -4.96 | 5.26 | -7.85 | 7.54 | 8.5 | 0.36 | 3.13 | 3.76 | 5.42 | 18.5 | -4.86
2 | CCN1CCC(NC(=O)CN2CCCC2Cn2nc(C)cc2C)CC1 (configuration not stated) | -3.31 | 2.7 | -2.56 | 6.76 | -3.3 | -5.61 | -0.54 | 3.04 | 4.43 | 1.24 | 0.399
3 | O=C(NCc1ccccn1)[C@H]1COC[C@H]2CN(Cc3ccoc3)C[C@H]21 | -2.43 | 2.7 | 6.89 | -1.93 | -6.16 | 2.87 | 20.3 | -4.49 | 5.41 | 7.69 | -5.52
4 | Cn1ncc2c1C(COCC1CC1)CN(Cc1ccc(F)cc1)C2 (configuration not stated) | -0.87 | 18.9 | 3.73 | -11.9 | -1.07 | 0.955 | 8.12 | 23.2 | 2.16 | 15.4 | -6.67
5 | COCCN1CCc2cc(C(=O)N(C)C)c(NC(C)C)nc2CC1 | -0.676 | 8.11 | -3.33 | -5.3 | -2.25 | 0.248 | 0.429 | -3.78 | -10.8 | 3.7 | -3.16
6 | O=C(c1ccco1)N1CCC2(CCOC2)C1 (configuration not stated) | -0.538 | 12 | -4.74 | -1.73 | -2.16 | 3.35 | 20.1 | -9.81 | 1.06 | 7.69 | -7.58
7 | COc1ccc(CN2CCc3ncnc(OC(C)C)c3CC2)cc1 | 2.24 | 10.7 | 7.06 | -5.75 | -6.37 | -53.9 | 16.2 | 19 | -14.6 | 0 | -4.41
8 | Cc1nc(C(=O)N2CCCC(c3cccc(-n4ccnc4)n3)C2)co1 (configuration not stated) | -7.87 | 1.35 | 2.78 | 1.23 | -5.34 | -2.55 | 10.1 | 12.6 | 0 | 1.3 | -6.74
9 | O=C(Cc1ccccc1F)N1CCN(C(=O)c2ccoc2)CC1 | -1.97 | 7.89 | 7.43 | -1.79 | -2.04 | -23.7 | 22.5 | -4.65 | 9.57 | 18.2 | -2.49
10 | CCOCC1CN(Cc2cccc(C#N)c2)Cc2nccn2C1 (configuration not stated) | -3.99 | -5.48 | 2.91 | 1.44 | -2.38 | -2 | 12.4 | -1.58 | 4.17 | 3.7 | -1.98
11 | COc1cc(CN(C(=O)Nc2cccnc2OC)C2CC2)ccc1O | -3.67 | 2.6 | 7.29 | 11.9 | -2.25 | -0.712 | 5.91 | 23.5 | 3.88 | 12.2 | -4.72
12 | CCCNC(=O)COc1ccc(C)cn1 | -4.18 | 11 | -5.89 | 4.96 | 4.76 | -0.798 | 6.59 | -7.03 | 6.25 | -3.7 | -11.8
13 | O=C(CCc1cccs1)N1CCCCC1Cn1cccn1 (configuration not stated) | -6.87 | 10.4 | -2.34 | -15.4 | 5.19 | -1.47 | 10.4 | 1.69 | 5.71 | 21.2 | -15.9
14 | NC(=O)C1CCN(CCc2ccc(NC(=O)C3CCC3)cc2)CC1 | -4.73 | 8.11 | -5.62 | 9.13 | 2.14 | -0.554 | 2.87 | 6.62 | 6.93 | 23.2 | -5.51
15 | O=C(NCCOCC(F)(F)F)c1ccc(-c2ccco2)[nH]c1=O | -1.86 | 8.11 | 3.08 | 3.06 | -6.13 | -0.802 | 8.29 | 19.7 | 6.4 | 11.1 | -6.31
16 | CCS(=O)(=O)N1CCC2(CCCN(Cc3cc(OC)ccc3F)C2)C1 (configuration not stated) | -4.17 | 6.94 | -5.98 | -4.29 | -2.23 | 0.883 | 14.6 | 16.9 | 6.32 | 7.69 | -4.39
17 | Cc1nn(C)c2cnn(C(C)C(=O)NCc3cccnc3)c12 (configuration not stated) | -0.721 | 20 | -1.87 | 5 | 1.18 | -1.58 | 12.8 | 17.9 | 5.29 | 17.9 | -9.71
